Experimental data as given in the supplement of paper PMC6555819.

Columns and labels:
Experiment in all cases: PBM binding z-score (relative to random genomic background probes); higher = stronger binding; sequences stand for … in GC…GCGATTGACAGCGTAGAATGAAGG
[1] = test system: PPARg:RXRa DBDmut IVT, anti-RXR (DBD mutation: RXRa K156A/R161A, NR concentration 270 nM, RXRa partner concentration 90 nM)
How it was run: (§1)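 The probes on custom Agilent 4×180K protein-binding microarrays were double-stranded, with 34-nt variable regions bearing direct-repeat seeds, single-nucleotide variants, half-site ablations and random human genomic background sequences. Incubation lasted 1 h with ligand-free nuclear receptor dimers in PBS pH 7.4, 2% milk, 0.02% Triton X-100, 1 mM DTT, 0.2 mg/mL BSA and 0.4 mg/ml salmon testes DNA. Antibodies against each partner (one per run) detected bound dimers, and fluorescence scans were regression-normalized. Binding z-scores take the random background probes as reference.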

[2] = test system: PPARg:RXRa IVT, anti-PPARg (NR concentration 270 nM, RXRa partner concentration 90 nM)
How it was run: as §1

[3] = test system: PPARg DBDmut:RXRa IVT, anti-PPARg (DBD mutation: PPARg1 K132A/R137A, NR concentration 270 nM, RXRa partner concentration 90 nM)
How it was run: as §1

[4] = test system: PPARg DBDmut IVT, anti-PPARg (DBD mutation: PPARg1 K132A/R137A, NR concentration 270 nM)
How it was run: as §1

[5] = test system: PPARg homodimer (NR concentration 180 nM)
How it was run: as §1

[6] = test system: PXR:RXRa (NR concentration 270 nM, RXRa partner concentration 90 nM)
How it was run: as §1

[7] = test system: PXR homodimer (NR concentration 270 nM)
How it was run: as §1

[8] = test system: RARa:RXR (NR concentration 270 nM, RXRa partner concentration 90 nM)
How it was run: as §1

[9] = test system: RARa homodimer (NR concentration 270 nM)
How it was run: as §1

[10] = test system: RARb:RXRa (NR concentration 270 nM, RXRa partner concentration 90 nM)
How it was run: as §1

| Sequence | PBM binding z-score [1] | PBM binding z-score [2] | PBM binding z-score [3] | PBM binding z-score [4] | PBM binding z-score [5] | PBM binding z-score [6] | PBM binding z-score [7] | PBM binding z-score [8] | PBM binding z-score [9] | PBM binding z-score [10] |
| --- | --- | --- | --- | --- | --- | --- | --- | --- | --- | --- |
| TAGCCTAGGTCATGCGGGCCAGTAGAGTGTCGGC | 1.93 | 2.8 | -0.889 | -0.693 | 0.316 | 1.39 | -0.448 | 2.37 | -0.56 | 3.75 |
| AGAAGGAGGTTACCAAAGATCAGGGAAACGCTTG | 2.51 | 2.63 | 0.699 | 0.604 | 0.719 | 1.25 | 0.551 | 1.46 | 0.412 | 1.89 |
| ACTTACGGGTCAACGAGGCTATAGCACGCGTATA | 3.07 | 3.98 | 0.121 | 1.38 | 1.92 | 3.59 | 0.421 | 4.16 | 0.515 | 4.01 |
| GCTTACGGGTCAAAGGTTATACCATGAATAGAAT | 4.59 | 6.16 | 1.82 | 1.93 | 2.73 | 6.11 | 0.691 | 8.2 | 0.701 | 4.64 |
| CCTACTGGGCCAAGGTCATGGATCAGTCAAAGCA | 3.36 | 4.9 | -0.856 | -0.00696 | 0.941 | 3.26 | 0.388 | 3.81 | 0.247 | 3.53 |
| CTCTAAAGGTCGGTTGAGGTGAGTATACGGATAA | 0.506 | 1.04 | 0.0568 | 0.0389 | 1.04 | 3.48 | 0.187 | 2.31 | -0.146 | 3.31 |
| TGTATGAGGTTATAAGATCAGGGAACGTTGCAAA | 0.0132 | 0.98 | 0.426 | 0.745 | 0.994 | 1.1 | -0.0169 | 1.62 | 0.679 | 1.47 |
| CCTACTGGGCCACGGTCATTGATCAGTCAAAGCA | 4.71 | 5.29 | -0.475 | -0.479 | 0.397 | -0.436 | -0.0793 | -0.106 | -0.863 | 1.56 |
| AGAATGAGGTTACCATAGATCAGGGAAACGCTTG | 3.38 | 3.18 | 0.359 | 0.63 | 0.136 | 0.897 | 0.179 | 1.54 | 0.172 | 1.79 |
| CCTCGGAGGACAGAAGGTCACAGCTGTCCGCTTT | 0.643 | 1.32 | -1.36 | -2.05 | 2.05 | 3.33 | -0.204 | 4.13 | 1.25 | 3.77 |
| TAGCCTAGGTCATGCGGGCCAGTAAAGTGTCGGC | 1.41 | 2.75 | 0.246 | -0.0156 | 0.811 | 1.51 | -0.33 | 2.44 | -0.385 | 3.78 |
| AGCTCTAGGTAAAGATAGTTCAGTGAATGCAAAT | 2.67 | 1.19 | 0.745 | 0.441 | 0.456 | 0.84 | 0.602 | 0.3 | 1.11 | 0.525 |
| TCATATAGGTACACAGGTGAAAGTCCGTAAGTTA | 3.06 | 2.34 | 0.518 | 0.496 | 1.23 | 1 | 0.981 | 0.908 | 1.26 | 0.943 |
| CCTCGGAGGACAGAAAGTCAGAGCTGTCCGCTTT | -0.616 | -1.05 | -1.75 | -1.4 | -0.952 | -0.859 | -0.619 | -0.54 | -0.769 | 0.221 |
| GCTAGCAGGCCATTTGGGTAACTCAATGACGGGC | 1.07 | 0.155 | -0.238 | -1.22 | -0.806 | -0.696 | -0.721 | -0.454 | -1.37 | -0.258 |
| GCCAGCAGGCCATTTGGGTCACTCAATGACGGGC | 0.295 | 1.48 | -0.593 | -1.66 | -0.218 | 0.499 | 0.123 | 0.783 | -1.21 | 1.49 |
| CTACCAAGGTGAACAAGGTCGTTGAATACTATTC | 2.52 | 2.79 | 0.336 | 0.338 | 0.802 | 2.75 | 2.05 | 2.46 | 0.109 | 2.03 |
| TCTAGTTGGTCAAAGTTCACACACTCGAAATGCG | 2.57 | 4.89 | 1.12 | 1.12 | 3.54 | 5.09 | 4.01 | 5.1 | 2.77 | 3.83 |
| CAAACTAGCTCAAGAGGTCAAAGTCCGCTTCCCG | 0.982 | 2.06 | 0.545 | 0.408 | 2.37 | 5.37 | 1.87 | 5.13 | 1.34 | 3.96 |

| Sequence | PBM binding z-score [1] | PBM binding z-score [2] | PBM binding z-score [3] | PBM binding z-score [4] | PBM binding z-score [5] | PBM binding z-score [6] | PBM binding z-score [7] | PBM binding z-score [8] | PBM binding z-score [9] | PBM binding z-score [10] |
| --- | --- | --- | --- | --- | --- | --- | --- | --- | --- | --- |
| CTACCAAGATGAACAAGGTCGTTGATTACTATTC | 0.459 | 0.305 | 0.173 | 0.136 | 0.792 | 1.53 | 1.73 | 1.45 | 1.7 | 0.656 |
| ATATGTAGGCTACATCCGGGTCATTCAGGCTATG | 5.71 | 5.66 | 1.96 | 1.11 | 0.66 | 2.34 | 1.04 | 2.51 | 0.115 | 1.27 |
| CTACCAAAGTGAACAAGGTCGTTGATTACTATTC | 0.74 | 0.473 | 0.238 | 0.295 | 0.64 | 1.76 | 1.48 | 1.47 | 0.789 | 0.821 |
| TCGAGTAGGTTAGTCGGGGCATTCAACCAACATA | 2.51 | 2.16 | -0.398 | -0.896 | -0.069 | 0.309 | -0.2 | 0.545 | 0.0845 | 0.517 |
| CGTCCAAGGTCAGCAGGTCAGTGACAGCGACGTG | 3.56 | 3.56 | -0.271 | -0.196 | 4.58 | 3.79 | 0.701 | 5.22 | 2.42 | 5.27 |
| CGTCCAAGGTCAATGCTAGGTCAGTAAAAGCATT | 3.36 | 4.08 | 0.0708 | -0.363 | 5.6 | 4.82 | 1.32 | 6.12 | 1.53 | 5.32 |
| TCATATAGGTAAAGGTGAAGGTCGAACGATATGA | 4.25 | 4.21 | 1.49 | 1.44 | 1.37 | 1.57 | 0.53 | 2 | 0.708 | 2.45 |
| CTCGAAAGGTCGTGCTCAGGCGAGTATACCAAAC | 0.449 | 1.53 | 0.141 | -0.559 | 0.928 | 2.68 | -0.312 | 3.16 | -0.0786 | 3.98 |
| CCTAGCAGGCCAGGGTTACTCAAGCATTTCGCTT | 0.153 | -0.137 | -1.74 | -1.06 | -0.6 | -0.139 | -0.48 | 0.193 | -0.665 | 0.303 |
| CCTATTAGTTGACCATAAGGGGAACCGAAGCTCG | 0.601 | 0.106 | 0.62 | 0.755 | 1.54 | 0.541 | 0.854 | 0.248 | 2.37 | 0.582 |
| TAGCCTAGGTCATCGGCCAGTATACCACGCGAAC | 1.44 | 2.98 | 1.05 | 0.00127 | 1.6 | 1.62 | -0.365 | 2.58 | -0.512 | 3.75 |
| TCATATAGGTAAAAGGTGAACGTCGGTGTGGTAA | 5.71 | 5.6 | 1.12 | 1.53 | 1.65 | 1.86 | 0.862 | 2.9 | 1.07 | 2.15 |
| GCGAGTTGGTCAGTAAAAGGTCACACACCGGTCG | 0.617 | 2.26 | 0.948 | -0.184 | 4.06 | 5.14 | 1.31 | 5.93 | 2.5 | 4.33 |
| ATCTCTAGGTAACCAAGTTCAGTGCATGCCGAAC | 3.99 | 3.29 | 0.293 | 0.732 | 0.815 | 2.2 | 2.24 | 1.03 | 0.856 | 1.37 |
| TCTTGAAGATCAACAGGAGGTTAAGAAAGATCGA | 1.18 | 0.0291 | 0.0497 | 0.387 | 0.165 | 0.962 | -0.127 | 1.25 | 0.0716 | 0.816 |
| CCTAGTTGGTCAGGAGGTCACAGACCGGATATGA | 1.33 | 3.88 | 0.154 | 0.248 | 3.25 | 4.28 | 1.01 | 4.9 | 1.4 | 3.79 |
| ACTAGCAGACCAAGTTTGGGTCACTCAAACAAAG | -0.311 | 0.415 | -0.191 | -0.505 | -0.222 | 0.6 | -0.393 | 1.12 | -0.119 | 0.992 |
| GTACCGAGGTGAATAGGTCGTTGATGAGTAGGCG | 1.68 | 2.73 | -0.652 | -0.0941 | 1.09 | 0.905 | -0.18 | 2.02 | -0.153 | 2.03 |
| TTACCCAGGTGAAAGGTCGTTGATGCACGCCTTG | 3.16 | 5.28 | 1.04 | 0.584 | 2.1 | 3.69 | 0.742 | 4.9 | -0.211 | 2.46 |
